The source of these data is PubChem BioAssay (NCI).

Each structure is given as a SMILES string. Compounds without any hit were thinned out: in the full panel of roughly 83,000, 20% have a hit.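 In brief: 96-well plates, 48 h treatment, single concentration, percent growth endpoint.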 A number with no mark means an inactive call. Activity calls are given as the source filed them. The calls were made as follows: active = growth percent below 10; inactive = the rest.

Test systems include NCI-H23 lung; NCI-H226 lung; HOP-62 NSCLC; NCI-H460 lung; HOP-92 NSCLC; NCI-H522 lung; A549/ATCC NSCLC; 786-0 renal; DU-145 prostate; K-562 leukemia; MALME-3M melanoma; MDA-MB-231 breast; RXF 393 renal; SF-268 CNS; SF-295 CNS; SF-539 CNS; UACC-257 melanoma; M14 melanoma; COLO 205 colon.
Common to all, as to test: NCI-60 one-dose screen, 48 h (100 = growth as untreated, 0 = no growth, -100 = all killed)
Common to all, as to conditions: 10 µM unless noted

As to `CCCN1CCN(c2ccc3nc(-c4ccc5nc(-c6cc(OC)c(OC)c(OC)c6)[nH]c5c4)[nH]c3c2)CC1`, the growth in the assay on NCI-H23 lung was 80.1%; in the assay with NCI-H226 lung, 81.7%; in the assay on HOP-62 NSCLC it was 84.3%; in the assay with NCI-H460 lung, 93.2%; in the assay on HOP-92 NSCLC it was 70.5%; with NCI-H522 lung, 41.1%. The growth in the assay on A549/ATCC NSCLC was 106%; with 786-0 renal it was 77.3%; in the assay with DU-145 prostate it was 109%; in the assay on K-562 leukemia, 59.5%; in the assay on MALME-3M melanoma, 7.58% (active); with MDA-MB-231 breast, 98.4%. Moreover, the growth is 15.6% with RXF 393 renal; 75.6% with SF-268 CNS; 65.9% with SF-295 CNS; 59.6% with SF-539 CNS; 71.7% with UACC-257 melanoma; 63.9% with M14 melanoma.

Turning to `O=C1/C(=C/c2ccccc2[N+](=O)[O-])COc2ccc(O)c(O)c21`, the growth with NCI-H23 lung is -4.09% (active); with NCI-H226 lung it was -8.66% (active); with HOP-62 NSCLC, 30.3%; in the assay with NCI-H460 lung, 0.563% (active); in the assay with HOP-92 NSCLC, -9.78% (active); in the assay on NCI-H522 lung, -45.2% (active). In addition, the growth in the assay with A549/ATCC NSCLC was 30.8%; with 786-0 renal, 10.6%; with COLO 205 colon, -32.6% (active); in the assay with DU-145 prostate it was 2.13% (active); in the assay with K-562 leukemia it was 4.47% (active); in the assay with MALME-3M melanoma it was -31.6% (active). Further, the growth is -16.7% (active) in the assay on MDA-MB-231 breast; 0.467% (active) in the assay with SF-268 CNS; 58.3% with SF-295 CNS; -69.4% (active) in the assay with SF-539 CNS; -8.55% (active) in the assay with UACC-257 melanoma.

`C#C[C@]1(O)CC[C@H]2[C@@H]3CC=C4c5sc(N=C(N)N)nc5CC[C@]4(C)[C@H]3CC[C@@]21C`: the growth with NCI-H23 lung is 28.5%; in the assay with NCI-H226 lung, 35.2%; in the assay with HOP-62 NSCLC, -37.5% (active); in the assay with NCI-H460 lung, -14.5% (active); with HOP-92 NSCLC it was 32.7%; in the assay on NCI-H522 lung, -24.1% (active). The growth with A549/ATCC NSCLC is -13.1% (active); with COLO 205 colon it was -38.7% (active); in the assay with DU-145 prostate, 8.62% (active); with K-562 leukemia, -21.1% (active); with MALME-3M melanoma it was -76.2% (active); in the assay with MDA-MB-231 breast it was -45.4% (active). Besides, the growth is -56.6% (active) in the assay with RXF 393 renal; -15% (active) with SF-268 CNS; -56.2% (active) in the assay on SF-295 CNS; -81.3% (active) in the assay on SF-539 CNS; -44.8% (active) with UACC-257 melanoma.

Turning to `O=C1c2cccc3c(-c4ccc(-c5nc6c7ccccc7c7ccccc7c6[nH]5)cc4)ccc(c23)C(=O)N1CCN1CCNCC1`, the growth in the assay with NCI-H23 lung was 83.3%; in the assay with NCI-H226 lung, 94.9%; in the assay on HOP-62 NSCLC, 62.1%; in the assay on NCI-H460 lung, 41.2%; in the assay on HOP-92 NSCLC, 86.2%; in the assay on NCI-H522 lung, 91.8%. Moreover, the growth is 70.7% with A549/ATCC NSCLC; 52.4% with 786-0 renal; 61.9% in the assay with COLO 205 colon; 42.5% in the assay with DU-145 prostate; -10.2% (active) in the assay on K-562 leukemia; 85.4% with MALME-3M melanoma. The growth was 63.3% in the assay with MDA-MB-231 breast; 104% in the assay on SF-268 CNS; 101% with SF-295 CNS; 73.8% in the assay on SF-539 CNS; 108% with UACC-257 melanoma.

Regarding `Nc1c(C(=O)c2ccc(Cl)s2)sc2nc3c(cc12)CCCC3`, the growth is 91.5% in the assay on NCI-H23 lung; 96.6% in the assay with NCI-H226 lung; 97.3% in the assay with HOP-62 NSCLC; 98.6% in the assay with NCI-H460 lung; 82.5% in the assay with HOP-92 NSCLC; 83.1% in the assay with NCI-H522 lung. The growth in the assay with A549/ATCC NSCLC is 100%; in the assay on 786-0 renal, 106%; in the assay on COLO 205 colon, 110%; with DU-145 prostate it was 110%; in the assay with K-562 leukemia, 101%; in the assay on MALME-3M melanoma, 100%. In addition, the growth in the assay with MDA-MB-231 breast is 108%; in the assay with RXF 393 renal, 113%; in the assay on SF-268 CNS, 104%; in the assay on SF-295 CNS, 102%; in the assay with SF-539 CNS, 96.8%; in the assay on UACC-257 melanoma, 105%.

`CCCCC1COc2cccc3c(SCC(=O)N(C)c4cccc(Cl)c4)cc[n+]1c23` (centres undefined): the growth is 99.9% in the assay with NCI-H23 lung; 103% in the assay with NCI-H226 lung; 109% in the assay on HOP-62 NSCLC; 113% in the assay with NCI-H460 lung; 113% with HOP-92 NSCLC; 96.9% with NCI-H522 lung. In addition, the growth is 109% in the assay with A549/ATCC NSCLC; 107% in the assay on 786-0 renal; 110% in the assay on COLO 205 colon; 120% with DU-145 prostate; 97.8% in the assay on K-562 leukemia; 104% in the assay with MALME-3M melanoma. The growth in the assay with MDA-MB-231 breast is 101%; in the assay with SF-268 CNS, 118%; in the assay with SF-295 CNS, 99.3%; with SF-539 CNS, 97.5%; in the assay on UACC-257 melanoma it was 113%.

Regarding `N#Cc1c(Oc2ccc([N+](=O)[O-])cc2)nc2sc3cc(Cl)ccc3n2c1=N`, the growth in the assay on NCI-H23 lung was 73.7%; in the assay with NCI-H226 lung it was 56.8%; with HOP-62 NSCLC, 107%; with NCI-H460 lung, 96.5%; with HOP-92 NSCLC, 83.7%; in the assay on NCI-H522 lung, 93.7%. Also, the growth is 72.9% in the assay with A549/ATCC NSCLC; 64.3% in the assay with 786-0 renal; 105% in the assay with DU-145 prostate; 118% in the assay with K-562 leukemia; -10.6% (active) in the assay with MALME-3M melanoma; 97.3% in the assay with MDA-MB-231 breast. For the same compound, the growth in the assay with RXF 393 renal is 32.6%; with SF-268 CNS it was 64.9%; in the assay on SF-295 CNS it was 76.4%; with SF-539 CNS, 106%; in the assay with UACC-257 melanoma, 57.6%; with M14 melanoma it was 78%.

In the case of `O=c1[nH]c(NCc2nnnn2-c2ccc(Br)cc2)nc2sc3c(c12)CCCC3`, the growth in the assay with NCI-H23 lung is 97.6%; with NCI-H226 lung it was 94.3%; in the assay with HOP-62 NSCLC it was 94.1%; in the assay on NCI-H460 lung, 100%; in the assay with HOP-92 NSCLC, 94.5%; in the assay with NCI-H522 lung, 72.2%. The growth in the assay on A549/ATCC NSCLC is 77.4%; in the assay on 786-0 renal, 88%; with COLO 205 colon it was 97.9%; in the assay with DU-145 prostate it was 106%; with MALME-3M melanoma, 112%; in the assay with MDA-MB-231 breast, 92.4%. Besides, the growth in the assay on RXF 393 renal was 103%; in the assay with SF-268 CNS it was 98.7%; with SF-295 CNS, 92.1%; in the assay on SF-539 CNS, 95.9%; in the assay with UACC-257 melanoma, 96%.
